Source: the antibiotic and cytotoxicity screens of Wong et al. (2023)
Among all 39,000 compounds or so, about 3,300 (8.5%) were called active. The list comes from a sample in which actives are over-represented; it also holds similar structures and randomly drawn compounds.

test system: HepG2; experiment: cytotoxicity call (relative viability < 0.9); details: 10 µM

How did the cytotoxicity call turn out when C[C@@H]1CN([C@@H](C)CO)C(=O)Cc2cc(NC(=O)CCCN(C)C)ccc2O[C@H]1CN(C)Cc1ccc(Oc2ccccc2)cc1 was run?
Its cytotoxicity call is “inactive”.

Which cytotoxicity call does the source give for Cn1cnc(=N)c2[nH]cnc21 here?
The cytotoxicity call was “inactive”.

For O/N=C1\CCCCc2c1[nH]c1ccc(C3CCCCC3)cc21, which cytotoxicity call is on record?
Its cytotoxicity call is “inactive”.

Which cytotoxicity call does the source give for Cc1ccc(S(=O)(=O)N(C)C[C@H]2OCCCC[C@@H](C)Oc3ccc(NC(=O)NC4CCCCC4)cc3C(=O)N([C@H](C)CO)C[C@H]2C)cc1 here?
The cytotoxicity call was “active”.

Which cytotoxicity call does the source give for C[C@H]1CN([C@@H](C)CO)C(=O)c2cccc(NC(=O)CCCCCC(=O)Nc3ccccc3N)c2O[C@H]1CN(C)Cc1ccc(-c2ccccc2)cc1 here?
The cytotoxicity call was “inactive”.

For C[C@@H]1CN([C@H](C)CO)C(=O)c2cc(NC(=O)Nc3ccc(C(F)(F)F)cc3)ccc2O[C@@H](C)CCCCO[C@@H]1CN(C)C(=O)c1ccccc1, which cytotoxicity call is on record?
The cytotoxicity call was “inactive”.

For C[C@@H]1CCCCO[C@@H](CN(C)C(=O)Nc2ccccc2)[C@@H](C)CN([C@H](C)CO)C(=O)c2cc(NC(=O)CCCCCC(=O)Nc3ccccc3N)ccc2O1, which cytotoxicity call is on record?
Its cytotoxicity call is “inactive”.

How did the cytotoxicity call turn out when COc1ccc(S(=O)(=O)Nc2ccc3c(c2)C(=O)N([C@H](C)CO)C[C@H](C)[C@@H](CN(C)S(=O)(=O)c2ccc(Cl)cc2)OCCCC[C@H](C)O3)cc1 was run?
Its cytotoxicity call is “inactive”.

How did the cytotoxicity call turn out when C[C@@H]1CN([C@@H](C)CO)C(=O)c2cc(NC(=O)Cc3ccccc3)ccc2O[C@@H]1CN(C)C(=O)Nc1cccc2ccccc12 was run?
Its cytotoxicity call is “inactive”.

C[C@H]1CN([C@@H](C)CO)C(=O)c2cc(C#Cc3ccccc3)cnc2O[C@@H]1CN(C)S(=O)(=O)c1ccccc1F was tested. Which cytotoxicity call did it give?
Its cytotoxicity call is “inactive”.

How did the cytotoxicity call turn out when COc1ccc(CN2C[C@H](C)[C@H](OC)CN(C)C(=O)c3cc(NC(=O)c4nc5ccccc5s4)ccc3OC[C@@H]2C)cc1 was run?
The cytotoxicity call was “inactive”.

How did the cytotoxicity call turn out when C[C@H]1CCCCO[C@H](CN(C)Cc2ccc(C(=O)O)cc2)[C@@H](C)CN([C@@H](C)CO)C(=O)c2cc(NS(=O)(=O)c3ccc(F)cc3)ccc2O1 was run?
Its cytotoxicity call is “inactive”.

For C[C@@H]1CN([C@H](C)CO)C(=O)c2c(c3ccccc3n2C)-c2ccccc2CO[C@H]1CN(C)C(=O)Nc1cccc(Cl)c1Cl, which cytotoxicity call is on record?
Its cytotoxicity call is “inactive”.

With C[C@@H]1CN([C@H](C)CO)C(=O)c2cc(NC(=O)C3CCCCC3)ccc2O[C@@H](C)CCCCO[C@H]1CN(C)C(=O)Cc1ccccc1 as the molecule, how does the cytotoxicity call read?
The cytotoxicity call was “inactive”.

CN1C(=O)[C@@H](O)N(c2ccccc2)C1=O was tested. Which cytotoxicity call did it give?
The cytotoxicity call was “inactive”.

With CO[C@@H]1[C@@H](O[C@@H]2O[C@H](C)[C@@H](O[C@H]3C[C@@](C)(O)[C@@H](OC(=O)CC(C)C)[C@H](C)O3)[C@H](N(C)C)[C@H]2O)[C@@H](CC=O)C[C@@H](C)[C@@H](O)/C=C\C=C/C[C@@H](C)OC(=O)C[C@H]1OC(C)=O as the molecule, how does the cytotoxicity call read?
Its cytotoxicity call is “inactive”.

With Cc1ccc(S(=O)(=O)N(C)C[C@H]2OCCCC[C@H](C)Oc3ccc(NC(=O)Nc4ccccc4)cc3C(=O)N([C@@H](C)CO)C[C@@H]2C)cc1 as the molecule, how does the cytotoxicity call read?
The cytotoxicity call was “inactive”.

With C[C@@H]1CN([C@@H](C)CO)C(=O)c2cccc(NC(=O)CCCCCC(=O)Nc3ccccc3N)c2O[C@@H]1CN(C)Cc1ccc(-c2ccccc2)cc1 as the molecule, how does the cytotoxicity call read?
Its cytotoxicity call is “inactive”.

With CN(C)CCCN1c2ccccc2CCc2ccc(Cl)cc21.Cl as the molecule, how does the cytotoxicity call read?
The cytotoxicity call was “inactive”.

How did the cytotoxicity call turn out when Cc1ccc(S(=O)(=O)N(C)C[C@H]2Oc3ncc(-c4ccncc4)cc3C(=O)N([C@@H](C)CO)C[C@@H]2C)cc1 was run?
The cytotoxicity call was “inactive”.

With C[C@@H]1CCCCO[C@H](CN(C)S(=O)(=O)c2ccc(Cl)cc2)[C@@H](C)CN([C@@H](C)CO)C(=O)c2cc(NC(=O)C3CCCCC3)ccc2O1 as the molecule, how does the cytotoxicity call read?
Its cytotoxicity call is “inactive”.

With COc1ccc(NC(=O)Nc2ccc3c(c2)C(=O)N([C@@H](C)CO)C[C@@H](C)[C@@H](CN(C)S(=O)(=O)c2c(C)noc2C)OCCCC[C@@H](C)O3)cc1 as the molecule, how does the cytotoxicity call read?
Its cytotoxicity call is “inactive”.

For O=C(NC[C@@H](O)CO)c1c(I)c(C(=O)NC[C@@H](O)CO)c(I)c(N(CCO)C(=O)CO)c1I, which cytotoxicity call is on record?
The cytotoxicity call was “inactive”.

For COC(=O)C1=C(C)NC(C)=C(C(=O)NCCCN2CCC(c3ccccc3)(c3ccccc3)CC2)[C@@H]1c1ccc([N+](=O)[O-])cc1, which cytotoxicity call is on record?
The cytotoxicity call was “active”.

Which cytotoxicity call does the source give for CN(C)CC(=O)N1CC2(C1)[C@@H](c1ccccc1)[C@H](CO)N2S(C)(=O)=O here?
Its cytotoxicity call is “inactive”.

How did the cytotoxicity call turn out when Cc1noc(C)c1NC(=O)Nc1ccc2c(c1)CC(=O)N([C@@H](C)CO)C[C@@H](C)[C@H](CN(C)C(=O)Nc1cccc3ccccc13)O2 was run?
The cytotoxicity call was “active”.

Which cytotoxicity call does the source give for CC1(C)CCC(c2ccc(Cl)cc2)=C(CN2CCN(c3ccc(C(=O)NS(=O)(=O)c4ccc(N[C@@H](CCN5CCOCC5)CSc5ccccc5)c(S(=O)(=O)C(F)(F)F)c4)cc3)CC2)C1 here?
Its cytotoxicity call is “active”.

With C[C@@H]1CCCCO[C@@H](CN(C)C(=O)c2ccccc2)[C@H](C)CN([C@H](C)CO)C(=O)c2cc(NC(=O)Nc3ccccc3)ccc2O1 as the molecule, how does the cytotoxicity call read?
The cytotoxicity call was “inactive”.

NNc1ccc2nncn2n1 was tested. Which cytotoxicity call did it give?
The cytotoxicity call was “inactive”.

How did the cytotoxicity call turn out when Cc1ccc(S(=O)(=O)Nc2ccc3c(c2)C(=O)N([C@@H](C)CO)C[C@H](C)[C@@H](CN(C)S(=O)(=O)c2ccc(F)cc2)OCCCC[C@@H](C)O3)cc1 was run?
Its cytotoxicity call is “inactive”.

With C[C@@H]1CN([C@@H](C)CO)C(=O)c2cc(NS(=O)(=O)c3ccc(Cl)cc3)ccc2O[C@@H]1CN(C)Cc1ccc(Cl)c(Cl)c1 as the molecule, how does the cytotoxicity call read?
The cytotoxicity call was “active”.

For COc1ccc(NC(=O)N(C)C[C@H]2Oc3ccc(NC(=O)C4CC4)cc3CC(=O)N([C@H](C)CO)C[C@@H]2C)cc1, which cytotoxicity call is on record?
Its cytotoxicity call is “inactive”.

With Cc1c(C(=O)Nc2ccc3ccccc3c2)oc2ccccc12 as the molecule, how does the cytotoxicity call read?
Its cytotoxicity call is “active”.

For COc1ccc(NC(=O)Nc2ccc3c(c2)C(=O)N([C@@H](C)CO)C[C@H](C)[C@@H](CN(C)CC2CCCCC2)OCCCC[C@H](C)O3)cc1, which cytotoxicity call is on record?
Its cytotoxicity call is “inactive”.

How did the cytotoxicity call turn out when C[C@H]1CCCCO[C@H](CN(C)Cc2ccc(C(F)(F)F)cc2)[C@@H](C)CN([C@@H](C)CO)C(=O)c2cc(NC(=O)Nc3ccc4c(c3)OCO4)ccc2O1 was run?
Its cytotoxicity call is “active”.

O=C(CS(=O)(=O)c1cccc2nsnc12)N1CC(=O)N(CCc2ccccc2)C(=O)C1 was tested. Which cytotoxicity call did it give?
The cytotoxicity call was “inactive”.

With C[C@H]1CN([C@@H](C)CO)C(=O)Cc2cc(NC(=O)Nc3ccc(C(F)(F)F)cc3)ccc2O[C@@H]1CN(C)Cc1ccncc1 as the molecule, how does the cytotoxicity call read?
The cytotoxicity call was “active”.

Which cytotoxicity call does the source give for C[C@@H]1CN([C@H](C)CO)C(=O)c2cc(NC(=O)C3CCCCC3)ccc2O[C@@H]1CN(C)C(=O)Nc1ccc(C(F)(F)F)cc1 here?
The cytotoxicity call was “inactive”.

How did the cytotoxicity call turn out when C[C@H]1CCCCO[C@@H](CN(C)C(=O)Nc2ccc(C(F)(F)F)cc2)[C@@H](C)CN([C@@H](C)CO)C(=O)c2cc(NC(=O)Nc3ccccc3)ccc2O1 was run?
The cytotoxicity call was “inactive”.

Which cytotoxicity call does the source give for C[C@H](CO)N1C[C@H](C)[C@@H](CN(C)Cc2ccc(C(F)(F)F)cc2)Oc2ccc(NC(=O)Cc3cn(C)c4ccccc34)cc2C1=O here?
Its cytotoxicity call is “inactive”.

How did the cytotoxicity call turn out when Cc1noc(C)c1NC(=O)N(C)C[C@H]1Oc2c(NS(=O)(=O)c3cn(C)cn3)cccc2C(=O)N([C@@H](C)CO)C[C@@H]1C was run?
Its cytotoxicity call is “inactive”.

Which cytotoxicity call does the source give for C[C@H]1CN([C@@H](C)CO)C(=O)c2cc(NC(=O)CCCN(C)C)ccc2O[C@@H]1CN(C)S(=O)(=O)c1ccc(Cl)cc1 here?
The cytotoxicity call was “inactive”.

For C[C@@H]1CCCCO[C@@H](CN(C)S(=O)(=O)c2ccc(Cl)cc2)[C@@H](C)CN([C@@H](C)CO)C(=O)c2cc(NS(=O)(=O)c3cccs3)ccc2O1, which cytotoxicity call is on record?
Its cytotoxicity call is “inactive”.

C[C@@H]1CN([C@@H](C)CO)C(=O)c2cccc(NC(=O)c3ccc(-c4nccs4)cc3)c2O[C@@H]1CN(C)C(=O)Nc1ccc(C(F)(F)F)cc1 was tested. Which cytotoxicity call did it give?
Its cytotoxicity call is “active”.

How did the cytotoxicity call turn out when C[C@@H]1CN([C@H](C)CO)C(=O)CCCn2nncc2CO[C@H]1CN(C)C(=O)c1cc(-c2ccccc2)on1 was run?
The cytotoxicity call was “inactive”.

For COc1ccc(CN(C)C[C@@H]2OCCCC[C@@H](C)Oc3ccc(NS(=O)(=O)c4ccc(Cl)cc4)cc3C(=O)N([C@H](C)CO)C[C@H]2C)cc1, which cytotoxicity call is on record?
The cytotoxicity call was “inactive”.

With C[C@H](CO)N1C[C@H](C)[C@@H](CN(C)S(=O)(=O)c2ccc(F)cc2)OCCCC[C@H](C)Oc2ccc(NC(=O)Nc3ccc(C(F)(F)F)cc3)cc2C1=O as the molecule, how does the cytotoxicity call read?
The cytotoxicity call was “inactive”.

With COc1ccc(NC(=O)Nc2cccc3c2O[C@@H](CN(C)Cc2ccc(Cl)c(Cl)c2)[C@H](C)CN([C@@H](C)CO)C3=O)cc1 as the molecule, how does the cytotoxicity call read?
The cytotoxicity call was “inactive”.

O=C(O)c1ccc(-n2nc(-c3ccccc3O)nc2-c2ccccc2O)cc1 was tested. Which cytotoxicity call did it give?
The cytotoxicity call was “active”.

Which cytotoxicity call does the source give for C[C@@H]1CN([C@@H](C)CO)C(=O)c2cc(NC(=O)Cc3ccccc3)ccc2O[C@@H](C)CCCCO[C@H]1CN(C)Cc1ccccc1 here?
The cytotoxicity call was “inactive”.

O=C(CCc1ccc(O)cc1)c1c(O)c([C@@H]2O[C@H](CO)[C@@H](O)[C@H](O)[C@H]2O)c(O)c([C@@H]2O[C@H](CO)[C@@H](O)[C@H](O)[C@H]2O)c1O was tested. Which cytotoxicity call did it give?
Its cytotoxicity call is “inactive”.

How did the cytotoxicity call turn out when C[C@@H]1CN([C@@H](C)CO)C(=O)c2cc(NS(=O)(=O)c3cccs3)ccc2O[C@@H](C)CCCCO[C@H]1CN(C)S(=O)(=O)c1ccc(Cl)cc1 was run?
Its cytotoxicity call is “active”.

For CC(C)NC(=O)N(C)C[C@@H]1Oc2ccc(NC(=O)NC3CCCCC3)cc2CC(=O)N([C@H](C)CO)C[C@H]1C, which cytotoxicity call is on record?
Its cytotoxicity call is “inactive”.

C[C@@H]1CCCCO[C@@H](CN(C)C(=O)Nc2cccc3ccccc23)[C@@H](C)CN([C@H](C)CO)C(=O)c2cc(NS(C)(=O)=O)ccc2O1 was tested. Which cytotoxicity call did it give?
The cytotoxicity call was “inactive”.

Which cytotoxicity call does the source give for C[C@@H]1CCCCO[C@H](CN(C)Cc2ccc(Cl)c(Cl)c2)[C@@H](C)CN([C@H](C)CO)C(=O)c2cc(NS(=O)(=O)c3cccs3)ccc2O1 here?
The cytotoxicity call was “active”.

How did the cytotoxicity call turn out when O=C(C=Cc1ccc(O)cc1)c1ccccc1 was run?
Its cytotoxicity call is “active”.

Which cytotoxicity call does the source give for CCS(=O)(=O)N1CC[C@]2(CC1)CN(Cc1ccc3c(c1)OCO3)[C@H](CO)c1c2c2ccc(cc2n1C)OC here?
Its cytotoxicity call is “inactive”.

Which cytotoxicity call does the source give for COc1ccc(S(=O)(=O)Nc2ccc3c(c2)C(=O)N([C@H](C)CO)C[C@H](C)[C@@H](CN(C)S(=O)(=O)c2ccccc2)O3)cc1 here?
Its cytotoxicity call is “inactive”.

Which cytotoxicity call does the source give for Cc1ccccc1OCC(O)CO (stereo not given) here?
Its cytotoxicity call is “active”.

Which cytotoxicity call does the source give for C[C@H](CO)N1C[C@H](C)[C@@H](CN(C)S(=O)(=O)c2cccc(F)c2)Oc2ncc(C#CC3(O)CCCC3)cc2C1=O here?
Its cytotoxicity call is “inactive”.
